Data as given in PubChem BioAssay (EPA / NIEHS).
Activity calls are given as the source filed them. How the source made its calls: active means hit-call score of the fitted dose curve at least 0.9, where 1 is the maximum; inactive means score below 0.9.

Columns and labels:
[1] = ATG_CRE_CIS: Attagene CIS-FACTORIAL HepG2 Assay for human cAMP Responsive Element (CRE) binding protein 3 (AID 2282926); details: HepG2 CRE cis-reporter, Attagene multiplexed mRNA; actives raise or lower the signal
Summary of the method: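 Capillary electrophoresis of 6-FAM-labelled, HpaI-digested PCR products quantified reporter transcripts. These came from HepG2 transiently transfected with cis-element reporters and exposed to test chemicals for 24 hours, with DMSO defining baseline activity.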

[2] = target: CCAAT/enhancer-binding protein beta (Homo sapiens) (UniProt P17676); assay: ATG_C_EBP_CIS: Attagene CIS-FACTORIAL HepG2 Assay for human CCAAT/Enhancer Binding Protein (C/EBP) beta (AID 2282927); details: HepG2 Attagene cis-factorial transcription factor reporter; actives raise or lower the signal
Summary of the method: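 Endogenous transcription factor activity in human liver HepG2 cells is inferred from induction of a CEBPB-linked reporter mRNA. Exposure lasts 24 h; activity is fitted in both directions relative to DMSO.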

[3] = ATG_CMV_CIS: Attagene CIS-FACTORIAL HepG2 Assay for human CMV (Internal Marker) (AID 2282928); details: HepG2 CMV promoter reporter, transcription factor profiling; actives raise or lower the signal;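 further: endpoint acts as a background internal control marker rather than a target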
Summary of the method: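 Readout: fluorescent reporter cDNA fragments separated by capillary electrophoresis after RT-PCR and HpaI cut. Cells: HepG2 carrying transfected cis-promoter reporter constructs, dosed 24 h. Endpoint serves as background internal-marker control, fit bidirectionally versus DMSO.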

[4] = ATG_DR4_LXR_CIS: Attagene CIS-FACTORIAL HepG2 Assay for human Liver X Receptor (LXR), DR4 submotif (AID 2282929); details: HepG2 Attagene DR4 cis-reporter, mRNA transcription; actives raise or lower the signal
Summary of the method: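 Readout: reporter transcript fluorescence after RT-PCR and capillary electrophoresis, fitted bidirectionally against DMSO controls. Human HepG2 liver cells carried transiently transfected multiplexed reporter constructs; endogenous transcription factor activity measured 24 h post-dosing.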

[5] = target: Aryl hydrocarbon receptor (Homo sapiens) (UniProt P35869); assay: ATG_Ahr_CIS: Attagene CIS-FACTORIAL HepG2 Assay for human Aryl Hydrocarbon Receptor (Ahr) (AID 2282930); details: HepG2 AhR cis-factorial reporter transcription; actives raise or lower the signal
Summary of the method: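 Transient MRTU transfection of HepG2 → 24 h compound exposure → total RNA, oligo(dT) RT → PCR, 6-FAM extension, HpaI cut → CE fluorescence. DMSO = baseline; bidirectional curve fit.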

[6] = ATG_AP_1_CIS: Attagene CIS-FACTORIAL HepG2 Assay for human Activator Protein 1 (AP-1) (AID 2282931); details: HepG2 Attagene cis-factorial AP-1 reporter mRNA; actives raise or lower the signal
Summary of the method: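 Reporter transcripts were measured 24 h after dosing by RT-PCR and capillary electrophoresis of fluorescent fragments. Cells: HepG2 carrying transfected cis-regulated reporter constructs reading endogenous factor activity. Gain or loss fitted against DMSO.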

[7] = ATG_AP_2_CIS: Attagene CIS-FACTORIAL HepG2 Assay for human Activator Protein 2 (AP-2) (AID 2282932); details: HepG2 AP-2 cis-reporter, Attagene transcription factor profiling; actives raise or lower the signal
Summary of the method: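 Transiently transfected HepG2 cells are exposed to chemical for 24 h. Reporter transcripts are then measured as fluorescence following RT-PCR and capillary separation, and gain- or loss-of-signal is fitted relative to DMSO.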

[8] = ATG_BRE_CIS: Attagene CIS-FACTORIAL HepG2 Assay for human Bone Morphogenetic Protein (BMP) Response Element (BRE) (AID 2282933); details: HepG2 BMP response element reporter, Attagene transcription factor profiling; actives raise or lower the signal
Summary of the method: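 Endogenous transcription factor activity at a BMP response element was monitored in transfected HepG2 cells 24 h after dosing. Fluorescent RT-PCR products were resolved by capillary electrophoresis, and activity was fitted in both directions versus DMSO.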

[9] = target: Transcription factor E2F1 (Homo sapiens) (UniProt Q01094); assay: ATG_E2F_CIS: Attagene CIS-FACTORIAL HepG2 Assay for human E2F Transcription Factor 1 (AID 2282935); details: HepG2 Attagene cis-reporter, E2F reporter RNA transcripts; actives raise or lower the signal
Summary of the method: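 Fluorescent RT-PCR products, digested with HpaI for 2 h at 37 C, are separated by capillary electrophoresis. Source RNA comes from transfected HepG2 cultures treated for 24 h.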

[10] = ATG_M_61_CIS: Attagene CIS-FACTORIAL HepG2 Assay for M61 Transcription Factor (Internal Marker) (AID 2282937); details: HepG2 Attagene CIS-FACTORIAL M61 internal marker reporter; actives raise or lower the signal
Summary of the method: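 Readout: fluorescent reporter mRNA fragments resolved by capillary electrophoresis after RT-PCR. Transiently transfected human HepG2 cells carried MRTU constructs reporting endogenous TF activity; 24 h chemical exposure; gain or loss of signal fitted relative to DMSO.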

[11] = ATG_EGR_CIS: Attagene CIS-FACTORIAL HepG2 Assay for human Early Growth Response 1 (EGR1) (AID 2282938); details: HepG2 Attagene CIS-FACTORIAL EGR reporter mRNA; actives raise or lower the signal
Summary of the method: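 Read-out: fluorescent reporter-mRNA fragments resolved by capillary electrophoresis after RT-PCR, 24 h post-dose in transiently transfected HepG2. Endogenous transcription-factor activity reported via cis-element-regulated reporter units; gain or loss fitted relative to DMSO.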

[12] = ATG_M_19_CIS: Attagene CIS-FACTORIAL HepG2 Assay for M19 Transcription Factor (Internal Marker) (AID 2282939); details: HepG2 Attagene CIS-FACTORIAL M19 internal marker reporter; actives raise or lower the signal
Summary of the method: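 Background-control endpoint from a multiplexed HepG2 reporter panel. Cells carrying cis-regulated reporter constructs are treated 24 h, then reporter transcripts are amplified, fluorescently labelled and sized by capillary electrophoresis. DMSO defines baseline.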

[13] = ATG_Ets_CIS: Attagene CIS-FACTORIAL HepG2 Assay for human Erythroblast Transformation Specific (ETS) (AID 2282941); details: HepG2 ETS cis-reporter transcription, actives raise or lower the signal
Summary of the method: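 RT-PCR/capillary electrophoresis fluorescence read-out of reporter mRNA; HepG2 transient multi-reporter transfection; 24 h compound exposure; gain or loss of signal fitted bidirectionally relative to DMSO.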

[14] = target: Hepatocyte nuclear factor 3-beta (Homo sapiens) (UniProt Q9Y261); assay: ATG_FoxA2_CIS: Attagene CIS-FACTORIAL HepG2 Assay for human Forkhead box A2 (FOXA2) (AID 2282942); details: HepG2 cis-reporter transcription factor activity, 24 h; actives raise or lower the signal
Summary of the method: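 Readout: fluorescent reporter transcripts resolved by capillary electrophoresis after RT-PCR. Transiently transfected HepG2, 24 h compound exposure, endogenous TF activity at cis promoter elements. Gain or loss of signal fitted relative to DMSO.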

[15] = ATG_FoxO_CIS: Attagene CIS-FACTORIAL HepG2 Assay for human Forkhead box O (FoxO) (AID 2282943); details: HepG2 Attagene cis-reporter, FoxO element, mRNA; actives raise or lower the signal
Summary of the method: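 HepG2, transient MRTU transfection (cis element, endogenous TFs). Dose 24 h. TriZol RNA → oligo(dT) RT → PCR → 6-FAM primer extension → HpaI cut → CE. Gain/loss vs DMSO.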

[16] = ATG_GATA_CIS: Attagene CIS-FACTORIAL HepG2 Assay for human GATA Binding Protein (AID 2282944); details: HepG2 GATA cis-element reporter, Attagene multiplex mRNA; actives raise or lower the signal
Summary of the method: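 Endogenous transcription factor activity was captured through cis-promoter-driven reporters in transfected HepG2 cells. After 24 h exposure, reporter transcripts were quantified by RT-PCR with fluorescent capillary electrophoresis, and responses fitted both directions against DMSO.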

[17] = ATG_GLI_CIS: Attagene CIS-FACTORIAL HepG2 Assay for human Zinc Finger Protein GLI1 (AID 2282945); details: HepG2, Attagene cis-factorial reporter mRNA, GLI element; actives raise or lower the signal
Summary of the method: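 Bidirectional curve fits relative to DMSO, using reporter mRNA levels from RT-PCR plus capillary electrophoresis. Cells were HepG2 transiently carrying cis-regulated reporter constructs, harvested 24 h after dosing.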

[18] = target: Retinoic acid receptor alpha (Homo sapiens) (UniProt P10276); assay: ATG_DR5_RAR_CIS: Attagene CIS-FACTORIAL HepG2 Assay for human Retinoic Acid Receptor Alpha (RARE), DR5 submotif (AID 2282934); details: HepG2 Attagene cis-factorial RARE DR5 reporter, mRNA; actives raise or lower the signal
Summary of the method: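 Transient MRTU transfection of HepG2; 24 h compound treatment; TriZol RNA, oligo(dT) RT, PCR, FAM labelling, capillary electrophoresis. Bidirectional fit vs DMSO. Endogenous TF activity at DR5 RARE.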

[19] = ATG_ERE_CIS: Attagene CIS-FACTORIAL HepG2 Assay for Estrogen Response Element (ERE) (AID 2282940); details: HepG2 ERE cis-reporter, Attagene RNA transcript; actives raise or lower the signal
Summary of the method: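 Cells used were human hepatoma HepG2, transfected with multiple reporter transcription units under cis-regulatory promoters. Reporter mRNA, read 24 h post-dosing via fluorescent RT-PCR products on capillary electrophoresis, was fitted bidirectionally relative to DMSO.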

Measured: outcome

Transcription factor E2F1 (Homo sapiens), sequence (Q01094 whole entry, looked up): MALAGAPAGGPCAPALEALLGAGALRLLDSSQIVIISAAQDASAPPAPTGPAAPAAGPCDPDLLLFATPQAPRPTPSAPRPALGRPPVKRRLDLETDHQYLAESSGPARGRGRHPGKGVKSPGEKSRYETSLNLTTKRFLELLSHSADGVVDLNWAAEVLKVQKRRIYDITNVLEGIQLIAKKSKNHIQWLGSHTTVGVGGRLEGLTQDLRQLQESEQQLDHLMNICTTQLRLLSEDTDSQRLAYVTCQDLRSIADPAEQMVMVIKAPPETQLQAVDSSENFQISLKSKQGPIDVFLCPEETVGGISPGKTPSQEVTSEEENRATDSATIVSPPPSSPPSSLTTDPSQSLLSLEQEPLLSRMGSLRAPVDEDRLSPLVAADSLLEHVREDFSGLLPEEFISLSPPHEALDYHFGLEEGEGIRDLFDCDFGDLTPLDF
Aryl hydrocarbon receptor (Homo sapiens), sequence (P35869 whole entry, looked up): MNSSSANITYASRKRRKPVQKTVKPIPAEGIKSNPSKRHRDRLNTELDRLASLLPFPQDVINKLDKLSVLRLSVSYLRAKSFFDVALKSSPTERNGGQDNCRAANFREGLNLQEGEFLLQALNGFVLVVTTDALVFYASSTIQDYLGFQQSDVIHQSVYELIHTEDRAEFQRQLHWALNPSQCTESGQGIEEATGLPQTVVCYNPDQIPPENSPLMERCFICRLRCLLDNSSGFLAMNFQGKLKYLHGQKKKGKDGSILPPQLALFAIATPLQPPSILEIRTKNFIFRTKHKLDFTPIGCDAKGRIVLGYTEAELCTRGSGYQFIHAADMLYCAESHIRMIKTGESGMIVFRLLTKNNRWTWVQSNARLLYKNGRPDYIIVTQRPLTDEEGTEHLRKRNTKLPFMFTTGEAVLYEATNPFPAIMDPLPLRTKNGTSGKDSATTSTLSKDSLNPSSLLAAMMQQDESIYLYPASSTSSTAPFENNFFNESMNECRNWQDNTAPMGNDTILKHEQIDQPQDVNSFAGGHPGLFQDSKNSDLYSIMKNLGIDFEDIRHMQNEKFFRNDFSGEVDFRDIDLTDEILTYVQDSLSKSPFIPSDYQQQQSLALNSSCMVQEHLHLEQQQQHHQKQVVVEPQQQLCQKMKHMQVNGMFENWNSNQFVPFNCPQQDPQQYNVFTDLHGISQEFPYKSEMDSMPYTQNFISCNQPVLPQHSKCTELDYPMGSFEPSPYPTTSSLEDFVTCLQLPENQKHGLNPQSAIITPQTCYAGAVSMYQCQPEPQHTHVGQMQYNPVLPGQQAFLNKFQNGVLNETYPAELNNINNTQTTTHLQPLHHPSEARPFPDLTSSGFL
CCAAT/enhancer-binding protein beta (Homo sapiens), sequence (P17676 whole entry, looked up): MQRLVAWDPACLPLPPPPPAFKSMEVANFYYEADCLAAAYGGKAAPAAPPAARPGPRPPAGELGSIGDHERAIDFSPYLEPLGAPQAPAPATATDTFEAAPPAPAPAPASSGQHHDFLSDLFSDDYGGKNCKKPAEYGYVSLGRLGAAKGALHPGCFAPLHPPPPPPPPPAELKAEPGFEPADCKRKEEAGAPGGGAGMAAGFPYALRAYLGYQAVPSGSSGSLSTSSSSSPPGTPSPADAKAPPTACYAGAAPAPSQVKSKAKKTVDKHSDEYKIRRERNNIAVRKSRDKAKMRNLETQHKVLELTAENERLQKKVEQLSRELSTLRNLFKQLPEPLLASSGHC
Retinoic acid receptor alpha (Homo sapiens), sequence (P10276 whole entry, looked up): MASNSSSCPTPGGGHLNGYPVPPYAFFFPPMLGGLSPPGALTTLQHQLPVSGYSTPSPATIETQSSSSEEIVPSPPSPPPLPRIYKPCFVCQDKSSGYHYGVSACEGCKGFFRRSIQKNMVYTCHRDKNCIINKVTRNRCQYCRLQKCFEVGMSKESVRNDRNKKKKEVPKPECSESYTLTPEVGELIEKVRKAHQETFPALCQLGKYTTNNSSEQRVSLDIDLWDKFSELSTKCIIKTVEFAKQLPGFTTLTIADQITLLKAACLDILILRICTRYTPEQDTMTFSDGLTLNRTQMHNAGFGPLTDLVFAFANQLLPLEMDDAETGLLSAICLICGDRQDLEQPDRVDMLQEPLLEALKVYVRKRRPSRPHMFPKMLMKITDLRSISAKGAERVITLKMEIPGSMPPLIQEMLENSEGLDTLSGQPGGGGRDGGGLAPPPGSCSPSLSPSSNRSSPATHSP
Hepatocyte nuclear factor 3-beta (Homo sapiens), sequence (Q9Y261 whole entry, looked up): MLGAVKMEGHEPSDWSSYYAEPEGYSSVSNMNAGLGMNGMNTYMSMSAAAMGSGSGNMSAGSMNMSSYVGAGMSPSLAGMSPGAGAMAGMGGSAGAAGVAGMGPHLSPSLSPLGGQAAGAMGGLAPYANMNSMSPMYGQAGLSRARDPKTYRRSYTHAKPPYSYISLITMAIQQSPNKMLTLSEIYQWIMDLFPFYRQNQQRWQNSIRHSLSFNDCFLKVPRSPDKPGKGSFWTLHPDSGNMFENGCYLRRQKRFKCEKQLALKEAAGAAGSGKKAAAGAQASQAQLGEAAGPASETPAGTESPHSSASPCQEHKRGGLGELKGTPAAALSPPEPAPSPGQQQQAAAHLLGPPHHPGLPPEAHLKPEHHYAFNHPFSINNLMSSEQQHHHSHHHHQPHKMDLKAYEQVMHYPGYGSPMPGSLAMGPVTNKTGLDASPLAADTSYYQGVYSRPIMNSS

CN1C(=O)CC[C@H]1c1cccnc1
not listed: [18] | [19]
inactive: all other assays above

CC(C)(O)c1ccc(CNC(=O)c2cccnc2Oc2ccc3nonc3c2)cc1
inactive: all assays above

O=C(O)Cn1c(=O)n(Cc2ccc(Br)cc2F)c(=O)c2ccc(Cl)cc21
not listed: [15]
inactive: all other assays above

O=C(O)c1ccccc1C(=O)OCc1ccccc1
inactive: all assays above
